# Laboratory results from the supplement of paper PMC9135407.
# Counter-ions that a name gives are not always drawn. Out of some 5,800 compounds screened, about 620 (11%) showed activity. The sample as a whole holds a higher share of actives than the screen did. A number with no mark means an inactive call.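 Rule for the calls: active = score above a cut-off or among the top three wells of a plate; in these data no inactive exceeds 0.85.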
# Tested on: primary human hepatic stellate cells (donor 1)
# Test: scaled lipid accumulation score (0 = DMSO-like, 1 = nortriptyline-like); higher = stronger HSC inactivation (lipid re-accumulation), active = hit call of the paper
# Settings: 48 h
# [1] = library stock concentration: 1 mM
# [2] = library stock concentration: 10 mM
# [3] = library stock concentration: 80 uM
# [4] = library stock concentration: 400 uM
# [5] = library stock concentration: 2 mM
# [6] = library stock concentration: 3.33 mM
compound,measurement,setting,value
O=C1C[C@@H]2[C@@H](CC[C@@H](O)CCc3ccccc3)[C@H](O)C[C@@H]2O1 [Latanoprost Lactone Diol],scaled lipid accumulation score,[1],0.003
O=C(CCCCCCCCCCCCC1CCCC1)Nc1ccc(S(=O)(=O)c2ccc(NC(=O)CCCCCCCCCCCCC3CCCC3)cc2)cc1 [Chaulmosulfone],scaled lipid accumulation score,[2],≤ -0.027
Cc1cc2c(F)c(Oc3ncnn4cc(OC[C@@H](C)O)c(C)c34)ccc2[nH]1 [Brivanib],scaled lipid accumulation score,[3],≤ -0.009
same,scaled lipid accumulation score,[4],≤ -0.009
same,scaled lipid accumulation score,[5],≤ -0.009
same,scaled lipid accumulation score,[2],≤ -0.009
COc1cc2c(Oc3ccc4[nH]c(C)cc4c3F)ncnc2cc1OCCCN1CCCC1 [Cediranib] [listing 1 of 2 here],scaled lipid accumulation score,[5],1.06 (active)
COc1cc2c(Oc3ccc4[nH]c(C)cc4c3F)ncnc2cc1OCCCN1CCCC1 [Cediranib] [listing 2 of 2 here],scaled lipid accumulation score,[3],0.077
same,scaled lipid accumulation score,[4],0.464
same,scaled lipid accumulation score,[2],0.693
Cc1cc2c(F)c(Oc3ncnn4cc(OC[C@@H](C)OC(=O)[C@H](C)N)c(C)c34)ccc2[nH]1,scaled lipid accumulation score,[6],≤ 0
same,scaled lipid accumulation score,[2],≤ 0
COc1cc2c(Oc3ccc4[nH]c(C)cc4c3F)ncnc2cc1OCCCN1CCCC1 [Cediranib (AZD2171)] [listing 1 of 2 here],scaled lipid accumulation score,[6],1.1 (active)
Cc1cc2c(F)c(Oc3ncnn4cc(OC[C@@H](C)O)c(C)c34)ccc2[nH]1,scaled lipid accumulation score,[6],0.023
same,scaled lipid accumulation score,[2],≤ 0
COc1cc2c(Oc3ccc4[nH]c(C)cc4c3F)ncnc2cc1OCCCN1CCCC1 [Cediranib (AZD2171)] [listing 2 of 2 here],scaled lipid accumulation score,[2],0.678
CCCCCCCC/C=C\CCCCCC(=O)O [cis-7-Hexadecenoic Acid],scaled lipid accumulation score,[1],≤ 0
COC(=O)C(C)(N)Cc1ccc(O)cc1 (racemic) [alpha-Methyl-DL-tyrosine methyl ester hydrochloride],scaled lipid accumulation score,[2],≤ -0.019
CN1CCC(CNc2ccc3ncc(-c4cccc(OC(F)(F)F)c4)n3n2)CC1 [listing 1 of 2 here],scaled lipid accumulation score,[5],1.4 (active)
CN1CCC(CNc2ccc3ncc(-c4cccc(OC(F)(F)F)c4)n3n2)CC1 [listing 2 of 2 here],scaled lipid accumulation score,[3],0.117
same,scaled lipid accumulation score,[4],0.23
same,scaled lipid accumulation score,[2],0.47
CN1CCC(CNc2ccc3ncc(-c4cccc(OC(F)(F)F)c4)n3n2)CC1 [SGI-1776 free base],scaled lipid accumulation score,[6],0.774
same,scaled lipid accumulation score,[2],0.181
CCCCC/C=C\C/C=C\C/C=C\C/C=C\CCCC(=O)NC[C@]1(C)CCC[C@]2(C)c3ccc(C(C)C)cc3CC[C@@H]12 [Arachidonic Acid Leelamide],scaled lipid accumulation score,[1],0.002
CCCCCCCCCCCCCCCC(=O)NC(CO)CO [Palmitoyl Serinol],scaled lipid accumulation score,[1],0.026
O=C(Nc1ccncc1)Nc1c(Cl)cc(Cl)cc1Cl [Rho Kinase Inhibitor II],scaled lipid accumulation score,[6],≤ 0
Cc1cc(C)c(Nc2ccnc(Nc3ccc(C#N)cc3)n2)c(C)c1 [Dapivirine (TMC120)] [listing 1 of 2 here],scaled lipid accumulation score,[6],0.243
Cc1cc(C)c(Nc2ccnc(Nc3ccc(C#N)cc3)n2)c(C)c1 [Dapivirine (TMC120)] [listing 2 of 2 here],scaled lipid accumulation score,[2],1.08 (active)
Cc1cc(/C=C/C#N)cc(C)c1Nc1ccnc(Nc2ccc(C#N)cc2)n1 [Rilpivirine],scaled lipid accumulation score,[6],≤ -0.009
same,scaled lipid accumulation score,[2],≤ 0
Cc1ccccc1-c1cccc(N2CCC(N3CCN(C)C(C)C3)CC2)c1 (centres undefined),scaled lipid accumulation score,[2],1.05 (active)
O=C(O)CCC/C=C\C[C@@H]1[C@@H](/C=C/[C@H](O)CCc2ccccc2)[C@H](O)C[C@@H]1O [15(R)-17-phenyl trinor Prostaglandin F2.alpha.],scaled lipid accumulation score,[1],≤ 0
CNC(=O)[C@@H](Cc1ccccc1)N(C)C(=O)[C@@H](Cc1ccc2ccccc2c1)N(C)C(=O)/C=C/CC(C)(C)N.CNC(=O)[C@@H](Cc1ccccc1)N(C)C(=O)[C@@H](Cc1ccc2ccccc2c1)N(C)C(=O)/C=C/CC(C)(C)N.O=C(O)/C=C/C(=O)O [Tabimorelin],scaled lipid accumulation score,[2],1.3 (active)
CN(Cc1ccccc1)C(=O)[C@H](Cc1ccc2ccccc2c1)NC(=O)[C@@H]1CCCN1C(=O)Nc1ccccc1[N+](=O)[O-],scaled lipid accumulation score,[2],0.005
CN(Cc1ccccc1)C(=O)[C@H](Cc1ccc2ccccc2c1)NC(=O)[C@@H]1C[C@@H](O)CN1C(=O)c1cn(C)c2ccccc12,scaled lipid accumulation score,[2],0.019
CCCCCCCCCCCCC/C=C/[C@@H](O)[C@H](CO)NC(=O)CCCCCCCCCCCCCCC [C16 Ceramide],scaled lipid accumulation score,[1],≤ -0.021
C[n+]1cc2c3c(ccc2c2ccc4cc5c(cc4c21)OCO5)OCO3 [Sanguinarine sulfate],scaled lipid accumulation score,library stock concentration: 4.7 mM,0.693
same,scaled lipid accumulation score,[2],0.287
COc1ccc2cc3[n+](cc2c1OC)CCc1cc2c(cc1-3)OCO2 [Berberine chloride],scaled lipid accumulation score,,≤ 0
same,scaled lipid accumulation score,[2],≤ 0
C[n+]1cc2c3c(ccc2c2ccc4cc5c(cc4c21)OCO5)OCO3 [Sanguinarine chloride],scaled lipid accumulation score,[2],0.196
COc1ccc2cc3[n+](cc2c1OC)CCc1cc2c(cc1-3)OCO2 [Berberine HCl],scaled lipid accumulation score,[6],≤ 0
same,scaled lipid accumulation score,[2],≤ 0
C[n+]1cc2c3c(ccc2c2ccc4cc5c(cc4c21)OCO5)OCO3 [Sanguinarine],scaled lipid accumulation score,,0.869 (active)
CC#CCC(C)C(=O)/C=C/[C@@H]1[C@H]2C/C(=C/CCCC(=O)O)C[C@H]2C[C@H]1O (some centres undefined) [15-keto Iloprost],scaled lipid accumulation score,[1],≤ 0
CC(C)OC(=O)CCC/C=C\C[C@@H]1[C@@H](/C=C/C(=O)COc2cccc(C(F)(F)F)c2)[C@H](O)C[C@@H]1O [15-keto Fluprostenol isopropyl ester],scaled lipid accumulation score,[1],≤ 0
CC1CC2C3CCC4=CC(=O)C=CC4(C)C3(F)C(O)CC2(C)C1C(=O)CO (centres undefined),scaled lipid accumulation score,[2],≤ 0
COc1cc2ncnc(Nc3ccc(F)c(Cl)c3)c2cc1NC(=O)/C=C/CN1CCCCC1,scaled lipid accumulation score,[3],≤ -0.016
same,scaled lipid accumulation score,[4],0.274
same,scaled lipid accumulation score,[2],0.219
COc1cc2ncnc(Nc3ccc(F)c(Cl)c3)c2cc1NC(=O)C=CCN1CCCCC1 [listing 1 of 2 here],scaled lipid accumulation score,[6],1.08 (active)
COc1cc2ncnc(Nc3ccc(F)c(Cl)c3)c2cc1NC(=O)C=CCN1CCCCC1 [listing 2 of 2 here],scaled lipid accumulation score,[5],0.903 (active)
same,scaled lipid accumulation score,[2],1.47 (active)
CNC(=O)CN1CCC(Oc2cc3c(Nc4cccc(Cl)c4F)ncnc3cc2OC)CC1 [AZD8931 (Sapitinib)],scaled lipid accumulation score,[6],0.28
same,scaled lipid accumulation score,[2],0.713
O=C1/C(=C/c2cccs2)CCC/C1=C\c1cccs1,scaled lipid accumulation score,[2],≤ 0
CC(=O)N1CCN(c2ccc(OCC3COC(Cn4ccnc4)(c4ccc(Cl)cc4Cl)O3)cc2)CC1 (centres undefined),scaled lipid accumulation score,[2],0.048
CC(=O)N1CCN(c2ccc(OCC3COC(Cn4ccnc4)(c4ccc(Cl)cc4Cl)O3)cc2)CC1 (centres undefined) [Ketoconazole],scaled lipid accumulation score,,0.131
same,scaled lipid accumulation score,[6],0.086
CC(=O)Oc1c(C)c(C)c2c(c1C)CCC(C)(CCCC(C)CCCC(C)CCCC(C)C)O2 (stereo not drawn) [Alpha-tochopheryl acetate],scaled lipid accumulation score,[2],0.117
O=C1NC(=O)c2c1c1c3ccccc3[nH]c1n1cncc21 [Isogranulatimide],scaled lipid accumulation score,[6],≤ 0
CCCCC[C@H](O)/C=C/[C@@H]1[C@@H](C/C=C\CCCC(=O)OC(C)C)[C@@H](O)C[C@H]1O [Prostaglandin F2.alpha. isopropyl ester],scaled lipid accumulation score,[1],≤ 0
O=C(O)CC/C=C\C[C@H]1CO[C@@H](c2ccccc2Cl)O[C@H]1c1ccccc1O,scaled lipid accumulation score,[2],≤ 0
C=C1/C(=C\C=C2/CCC[C@]3(C)[C@@H]([C@H](C)CCCC(C)C)CC[C@@H]23)C[C@@H](O)C[C@@H]1O [Alfacalcidol],scaled lipid accumulation score,[6],≤ 0
same,scaled lipid accumulation score,library stock concentration: 5 mM,≤ -0.006
C=C1/C(=C\C=C2/CCC[C@]3(C)[C@@H]([C@H](C)CCCC(C)(C)O)CC[C@@H]23)C[C@@H](O)C[C@@H]1O,scaled lipid accumulation score,[2],≤ 0
C=C1/C(=C\C=C2/CCC[C@]3(C)[C@@H]([C@H](C)CCCC(C)(C)O)CC[C@@H]23)C[C@@H](O)C[C@@H]1O [Calcitriol],scaled lipid accumulation score,[6],≤ 0
same,scaled lipid accumulation score,library stock concentration: 4.8 mM,0.018
same,scaled lipid accumulation score,[2],≤ 0
C=C1C(=CC=C2CCC[C@]3(C)[C@@H]([C@H](C)CCCC(C)C)CC[C@@H]23)C[C@@H](O)C[C@@H]1O [Alfacalcidol],scaled lipid accumulation score,[2],1.03 (active)
"C=C1/C(=C\C=C2/CCC[C@]3(C)[C@@H]([C@H](C)CCCC(C)(C)O)CC[C@@H]23)C[C@@H](O)C[C@@H]1O [1?,25-Dihydroxyvitamin D3]",scaled lipid accumulation score,[1],0.004
O=C(c1cc2cc(O)ccc2[nH]1)c1cc2cc(O)ccc2[nH]1 [Flt-3 Inhibitor II],scaled lipid accumulation score,[6],≤ 0
Nc1ccccc1NC(=O)c1ccc(CNc2nccc(-c3cccnc3)n2)cc1 [Mocetinostat (MGCD0103)] [listing 1 of 2 here],scaled lipid accumulation score,[6],0.974 (active)
Nc1ccccc1NC(=O)c1ccc(CNC(=O)OCc2cccnc2)cc1,scaled lipid accumulation score,[3],≤ 0
same,scaled lipid accumulation score,[4],≤ 0
same,scaled lipid accumulation score,[1],0.014
same,scaled lipid accumulation score,[5],≤ 0
same,scaled lipid accumulation score,[2],0.628
Nc1ccccc1NC(=O)c1ccc(CNc2nccc(-c3cccnc3)n2)cc1 [Mocetinostat (MGCD0103)] [listing 2 of 2 here],scaled lipid accumulation score,[2],0.769
Nc1ccccc1NC(=O)c1ccc(CNC(=O)OCc2cccnc2)cc1 [Entinostat (MS-275)],scaled lipid accumulation score,[6],0.152
same,scaled lipid accumulation score,[2],0.418
Nc1ccccc1NC(=O)c1ccc(CNc2nccc(-c3cccnc3)n2)cc1 [Mocetinostat] [listing 1 of 2 here],scaled lipid accumulation score,[3],≤ 0
same,scaled lipid accumulation score,[4],≤ 0
CC(=O)Nc1ccc(C(=O)Nc2ccccc2N)cc1 [CI994 (Tacedinaline)],scaled lipid accumulation score,[6],≤ 0
same,scaled lipid accumulation score,[2],0.161
Nc1ccccc1NC(=O)c1ccc(CNc2nccc(-c3cccnc3)n2)cc1 [Mocetinostat] [listing 2 of 2 here],scaled lipid accumulation score,[5],0.728 (active)
same,scaled lipid accumulation score,[2],0.648 (active)
O=C(Nc1ccc(Cl)cc1)c1ccccc1NCc1ccncc1 [VEGF Receptor Tyrosine Kinase Inhibitor II],scaled lipid accumulation score,[6],≤ 0
